Molecules are shown by their SMILES. The whole screen tested about 400,000 compounds, of which about 2,100 (0.53%) were called active. About 14% were inconclusive and are not listed. The rule behind the calls is not given here. Only a selection was taken, and actives are over-represented in it overall.

Chain of Ataxin-2 (Homo sapiens) (Q99700 whole entry): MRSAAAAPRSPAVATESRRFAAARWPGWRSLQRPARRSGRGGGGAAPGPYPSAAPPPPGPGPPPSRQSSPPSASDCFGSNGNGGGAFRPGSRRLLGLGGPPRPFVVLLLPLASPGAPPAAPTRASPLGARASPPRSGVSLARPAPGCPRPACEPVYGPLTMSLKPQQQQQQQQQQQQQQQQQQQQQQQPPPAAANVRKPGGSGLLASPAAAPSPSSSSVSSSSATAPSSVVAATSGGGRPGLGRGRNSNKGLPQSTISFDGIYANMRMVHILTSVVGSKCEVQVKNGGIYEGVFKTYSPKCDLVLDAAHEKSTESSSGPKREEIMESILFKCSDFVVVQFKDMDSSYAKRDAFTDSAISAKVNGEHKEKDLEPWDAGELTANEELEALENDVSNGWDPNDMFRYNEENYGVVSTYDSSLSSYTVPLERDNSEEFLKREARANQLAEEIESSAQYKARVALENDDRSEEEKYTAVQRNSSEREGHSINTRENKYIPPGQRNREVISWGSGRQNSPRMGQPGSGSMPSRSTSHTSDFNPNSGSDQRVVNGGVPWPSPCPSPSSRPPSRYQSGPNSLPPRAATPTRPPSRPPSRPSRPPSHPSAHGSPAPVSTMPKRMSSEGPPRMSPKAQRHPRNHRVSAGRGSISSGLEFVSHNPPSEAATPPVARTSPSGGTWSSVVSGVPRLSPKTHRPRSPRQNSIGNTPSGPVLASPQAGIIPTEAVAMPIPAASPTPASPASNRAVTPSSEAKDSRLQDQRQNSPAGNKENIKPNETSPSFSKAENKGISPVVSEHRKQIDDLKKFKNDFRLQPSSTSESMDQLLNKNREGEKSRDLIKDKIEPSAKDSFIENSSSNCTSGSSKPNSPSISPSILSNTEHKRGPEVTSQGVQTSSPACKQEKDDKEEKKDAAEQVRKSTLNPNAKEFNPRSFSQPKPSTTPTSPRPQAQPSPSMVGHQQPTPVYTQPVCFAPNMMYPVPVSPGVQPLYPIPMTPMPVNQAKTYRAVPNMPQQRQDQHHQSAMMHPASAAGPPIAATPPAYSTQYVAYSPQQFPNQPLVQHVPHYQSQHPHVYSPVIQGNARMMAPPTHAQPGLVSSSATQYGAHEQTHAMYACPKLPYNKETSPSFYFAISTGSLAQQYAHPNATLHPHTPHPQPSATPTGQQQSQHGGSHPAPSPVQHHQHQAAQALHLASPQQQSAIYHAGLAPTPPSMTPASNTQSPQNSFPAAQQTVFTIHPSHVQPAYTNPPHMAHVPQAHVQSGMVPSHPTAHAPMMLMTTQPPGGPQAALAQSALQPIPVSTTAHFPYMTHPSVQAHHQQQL

This experiment has as its target Ataxin-2 (Homo sapiens) (UniProt Q99700). Description: qHTS for Inhibitors of ATXN expression. The class given is functional. For orientation: Quantitative high-throughput screening tests each substance at several concentrations.
On to `COc1cccc(C2C=C(c3cccs3)Nc3ncnn32)c1OC` (centres undefined), for which the Potency entry was “inactive”.
For `CCC/C(C#Cc1ccc(N(C)C)cc1)=C1/c2ccccc2C(=O)N1c1ccccc1`, the Potency result is “inactive”.
For `COc1c(CC=C(C)C)cc(C2CC(=O)c3c(O)cc(O)cc3O2)cc1CC=C(C)C` (centres undefined), the Potency is 39.8 µM (active).
As for `Cc1ccc(CN2C(=O)CCC2C(=O)N2CCN(c3ccccc3)CC2)cc1` (centres undefined), the Potency result was “inactive”.
Consider `COc1cccc(NC(=O)Cn2cc(C(=O)C3CCCCC3)c3ccccc32)c1`, for which the Potency is 39.8 µM (active).
Turning to `Cc1nnsc1C(=O)NNc1ccc(Cl)cc1`, the Potency entry was “inactive”.
Under `O=C(c1ccc(Cl)cc1)C(CN1CCCC1)c1ccccc1` (centres undefined) stands 22.4 µM (active).
As for `O=C(Nc1ccc(F)cc1)c1cccnc1NCCc1ccccc1`, the Potency result is “inactive”.
The value for `Cc1ccc(C)c(N(C(=O)c2snc(C(N)=O)c2N)C(C(=O)NCC2CCCO2)c2ccc(C)o2)c1` (centres undefined) was “inactive”; that for `Fc1ccccc1N1CC(c2ccccc2)C(c2cccs2)=N1` (centres undefined) was “inactive”; that for `CCOc1ccc(C(=O)Oc2cc(C)nc(O)c2[N+](=O)[O-])cc1OCC` was “inactive”.
As for `COc1ccc(C(=O)/C=C/Nc2ccc(S(=O)(=O)Nc3cc(OC)nc(OC)n3)cc2)c(OC)c1`, the Potency entry is “inactive”.
Under `Cc1c(-c2ccccc2)c(=O)oc2c(CN3CCOCC3)c(O)ccc12` stands “inactive”; under `OCCn1ccc(-c2ccccc2OCc2ccc(F)cc2)n1`, “inactive”; under `O=C(NCCCCCCCN1CCCCCCC1)C(C1CCCCC1)C1CCCCC1`, 21.2 µM (active).
The value for `COCCCn1c(=N)c(C(=O)NCc2cccnc2)cc2c(=O)n3cc(C)ccc3nc21` was “inactive”; that for `O=C(COC(=O)c1cc(S(=O)(=O)N2CCCC2)ccc1O)NCCc1ccccc1` was “inactive”.
The value for `Oc1ccccc1C1SC(c2ccccc2O)SC(c2ccccc2O)S1` (centres undefined) was 20 µM (active).
As for `C(=N\Nc1ncnc2ccccc12)/c1ccccc1`, the Potency result was “inactive”.
The value for `COc1ccc(NC(=O)CSc2c3c(nc4ccccc24)CCCC3)c(OC)c1` was 39.8 µM (active); that for `CC(/C=C/C=C/c1ccccc1)=N\NC(=O)c1cccnc1` was “inactive”; that for `COc1ccc(-c2ccc(CN3C(CC(C)C)C(=O)N(Cc4cn(CC5CCCCC5)nn4)CCS3(=O)=O)cc2)cn1` (centres undefined) was 10 µM (active).
In the case of `Cc1cc(NCCCOC(C)C)n2c(nc3ccccc32)c1C#N`, the Potency entry was “inactive”.
Under `CCCNC(=O)c1cnn2c(C(F)F)cc(-c3ccccc3)nc12` stands “inactive”.
Under `COc1ccc(/C=N/NC(=O)c2c(C)nc3ccc(Cl)cn23)cc1OC` stands “inactive”; under `COc1cc2nc(N(CCCN(C)C)C(=O)c3ccc(C(=O)c4ccccc4)cc3)sc2cc1OC`, 44.7 µM (active); under `COCC(C)NC(=O)c1cnn2c(C(F)F)cc(-c3ccccc3)nc12` (centres undefined), “inactive”.
Take `COc1ccc(NS(=O)(=O)c2cccc(C(=O)NN=C(C)c3ccco3)c2)cc1`: the Potency result was “inactive”.
Turning to `CCn1cc(C(=O)OC)c(=O)c2cc(S(=O)(=O)N(C)C3CCCCC3)ccc21`, the Potency entry was “inactive”.
The value for `CC(C)(C)C(=O)Nc1nc2c(s1)CN(Cc1ccccc1)CC2` was “inactive”; that for `Cc1cc(C)c2ccc(N)nc2c1O` was 39.8 µM (active).
Under `CNC(=O)c1cc2c(=O)n3cccc(C)c3nc2n(C(C)C)c1=N` stands “inactive”; under `O=C(CCl)NNc1nc(-c2ccccc2)c2cc(Cl)ccc2n1`, 1.58 µM (active); under `O=C1NC[C@@H](c2ccccc2)OC(=O)[C@@H](Cc2ccc(F)cc2)CC/C=C/C[C@H]1CC(=O)N(CCO)Cc1ccccc1`, 28.2 µM (active).
Under `O=C(C#Cc1ccccc1)c1cccc([N+](=O)[O-])c1` stands 17.8 µM (active); under `Cc1nc2ccccc2n1/N=C/c1ccc([N+](=O)[O-])s1`, 23.8 µM (active).
As to `C=CCn1c(S)nnc1-c1oc2nc(-c3ccccc3)cc(-c3ccccc3)c2c1N`, the Potency entry is “inactive”.
The value for `CC1=C(C(=O)N(C(C)C)C(C)C)CC(CC(=O)NCc2cccc3ccccc23)C(=O)N1CCC1=CCCCC1` (centres undefined) was 39.8 µM (active); that for `CN(/N=C/c1ccc(Br)o1)C1=NS(=O)(=O)c2ccccc21` was “inactive”.
For `Cc1nc2nc(-c3cccs3)cn2nc1C`, the Potency entry was “inactive”.
Under `Clc1ccc2[nH]c3c(c2c1)CNCC3` stands “inactive”.
Under `O=c1oc2ccc3ccccc3c2cc1-c1nc2ccccc2o1` stands “inactive”; under `Cc1onc(-c2ccccc2)c1C(=O)OCCOc1ccccc1F`, “inactive”; under `NC(c1csc(Nc2ccc(C(=O)c3ccccc3)cc2)n1)C1CCCCC1` (centres undefined), 31.6 µM (active).
Under `O=C(Nc1ccc2oc(=O)ccc2c1)c1ccc(-c2cccc([N+](=O)[O-])c2)o1` stands 39.8 µM (active); under `CCCCCCCNC(=O)C1(CC2CC(c3cccc(Br)c3)=NO2)CCNCC1` (centres undefined), 31.6 µM (active); under `O=S(=O)([N-]c1nc2ccccc2nc1-[n+]1ccn(Cc2ccccc2)c1)c1ccc(Br)cc1`, “inactive”.
Regarding `CCOCCCn1c(=N)c(C(=O)NC2CCCC2)cc2c(=O)n3cc(C)ccc3nc21`, the Potency result was “inactive”.
Under `O=C1NC2c3c(I)sc(I)c3C(=O)C2O1` (centres undefined) stands 39.8 µM (active).
The value for `CC(=O)C(=Cc1ccc(-c2ccccc2)cc1)C(=O)c1ccccc1` was 28.2 µM (active); that for `O=C(Oc1ccc(C(=S)N2CCOCC2)cc1)c1cccc(Cl)c1` was “inactive”; that for `COCCn1c(-c2ccc(-c3ccc([N+](=O)[O-])cc3Br)o2)nc2c1c(=O)[nH]c(=O)n2CC(C)C` was “inactive”.
Take `O=C(C=Cc1ccccn1)c1ccccc1`: the Potency was 35.5 µM (active).
Take `CCc1c(C2(O)CCCCC2)[nH]c2ccc(C(F)(F)F)cc12`: the Potency was 25.1 µM (active).
Consider `O=C(c1cccs1)N1CCC(c2nc(O)c3nnn(Cc4c(Cl)cccc4Cl)c3n2)CC1`, for which the Potency entry was “inactive”.
The value for `O=C1OC(c2ccccc2)(c2cc(Br)ccc2O)c2ccccc21` (centres undefined) was 35.5 µM (active); that for `N#Cc1c(-c2cccc(Br)c2)cc(-c2ccco2)nc1O` was “inactive”.
The value for `O=C(O)c1ccc(CNCc2ccccc2F)cc1` was “inactive”; that for `Cc1cccc(OCc2n(C)c3ccccc3[n+]2CC(=O)OC2CC(C)CCC2C(C)C)c1` (centres undefined) was 35.5 µM (active); that for `O=[N+]([O-])c1ccc2c(c1)c1ccccc1n2CCO` was “inactive”.
The value for `Cc1ccc(C(=O)NC(=S)NCc2ccccc2)cc1Br` was “inactive”; that for `CC(C)CN=C(S)N1CCN(c2nc3ccccc3s2)CC1` was “inactive”; that for `CC1=C/C(=N\OS(=O)(=O)c2ccccc2)C(C(C)C)=CC1=O` was 31.6 µM (active).
Turning to `CC1CCCCN1CCCNC(=O)c1[nH]c2ccccc2c1Sc1ccc(Cl)cc1` (centres undefined), the Potency was 39.8 µM (active).
For `COc1cc(C(=O)OC(C)C(=O)NC(=O)NC2CCCCC2)ccc1OC(F)F` (centres undefined), the Potency entry is “inactive”.
Under `COc1ccc(C(=N)NOC(=O)/C=C/c2ccccc2)cc1` stands “inactive”.
The value for `O=C(COC(=O)c1ccc2[nH]c3c(c2c1)CCCC3)NC1CCS(=O)(=O)C1` (centres undefined) was “inactive”.
On to `CC(C)(C)c1ccc(C(=O)O/N=C(\N)Cc2cccs2)cc1`, for which the Potency is 31.6 µM (active).
Take `COc1cc(C2CC(=O)N(Cc3ccc(F)cc3)c3ccccc3S2)cc(OC)c1OC` (centres undefined): the Potency was 28.2 µM (active).
The value for `Cc1c(Cc2ccccc2)c(=O)oc2cc(OC(=O)c3ccccc3)ccc12` was “inactive”.
The value for `CC(C)(C)C(=O)Oc1ccc2cc(-c3ccc4ccccc4n3)c(=O)oc2c1` was “inactive”; that for `COc1cccc(/C=C/C(=O)Nc2ccccc2N2CCOCC2)c1` was “inactive”.
The value for `CCC(c1ccc(O)c(O)c1)C(CC)c1ccc(O)c(O)c1` (centres undefined) was 31.6 µM (active); that for `CCOC(=O)c1sc2nc(C)nc(Nc3ccc(OC)c(OC)c3)c2c1C` was “inactive”; that for `CCn1c([N+](=O)[O-])nc2c1c(=O)[nH]c(=O)n2C` was 22.4 µM (active).
Consider `O=C(CCn1cnc2onc(-c3ccc(F)cc3)c2c1=O)Nc1cccc(C(F)(F)F)c1`, for which the Potency is 20 µM (active).
Regarding `COc1ccc(NC(=O)Cn2nc(C(=O)O)c3ccccc3c2=O)cc1Cl`, the Potency entry was “inactive”.
As to `O=C1C=C(NCCc2ccccc2)C2(CCCCC2)O1`, the Potency entry was “inactive”.
Take `O=C1OCCN1C(=O)[C@H]1[C@H](c2ccccc2)C(c2cccc(Cl)c2)=NN1c1ccc(Br)cc1`: the Potency entry was “inactive”.
`CCn1cc([N+](=O)[O-])c(C(=O)N2N=C(c3ccc(Cl)c(Cl)c3)CC2c2ccccc2O)n1` (centres undefined): the Potency was 39.8 µM (active).
For the molecule `Cc1ccc(NC(=S)N/N=C/c2ccc([N+](=O)[O-])s2)cc1`, the Potency is 39.8 µM (active).
Turning to `CC(=O)Nc1ccc(C(=O)Nc2ccncc2)cc1`, the Potency entry is “inactive”.
The value for `Cc1ccc(O)c(-c2cc(-c3ccccc3[N+](=O)[O-])[nH]n2)c1` was 8.91 µM (active); that for `O=C(Cn1cnc2ccccc21)N1CCN(S(=O)(=O)c2ccccc2)CC1` was “inactive”.

For the origin of these results see ChEMBL document CHEMBL1201862, “PubChem BioAssay data set” (2004).
